# From paper PMC7862700, “An all-to-all approach to the identification of sequence-specific readers for epigenetic DNA modifications on cytosine”
# How the values were obtained:
# Assay in all cases: DAPPL (digital affinity profiling via proximity ligation, sequencing); 10 mM Tris-HCl pH 7.5, 50 mM NaCl, 1 mM DTT, 4% glycerol, room temperature, 30 min; GST-TFs on glutathione beads, 16-mer random dsDNA library, 0.1% formaldehyde crosslink after washing; high values mean tight binding
# Settings in all cases: protein: recombinant; tags: N-terminal GST; dsDNA, one strand shown
# ETV1 = ETV1 (Homo sapiens, UniProt P50549 1-477)
# Outline: (§1)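 Binding signal is each hexamer's read frequency for a factor divided by its frequency in the tag-only sample. The factors were GST-fused human transcription factors from yeast, captured on glutathione beads, DNA-barcoded and pooled with that sample. Pools were incubated with 200 nmole of a random double-stranded 16-mer DNA library in Tris/NaCl/DTT/glycerol buffer at room temperature for 30 min, then washed, crosslinked with 0.1% formaldehyde, proximity-ligated with BsaI/T4 ligase (1 h, 37 °C), PCR-amplified and sequenced on an Illumina NextSeq500.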
# ERF = biological target: T1, ERF (Homo sapiens, UniProt P50548 1-548)
# T1 sequence: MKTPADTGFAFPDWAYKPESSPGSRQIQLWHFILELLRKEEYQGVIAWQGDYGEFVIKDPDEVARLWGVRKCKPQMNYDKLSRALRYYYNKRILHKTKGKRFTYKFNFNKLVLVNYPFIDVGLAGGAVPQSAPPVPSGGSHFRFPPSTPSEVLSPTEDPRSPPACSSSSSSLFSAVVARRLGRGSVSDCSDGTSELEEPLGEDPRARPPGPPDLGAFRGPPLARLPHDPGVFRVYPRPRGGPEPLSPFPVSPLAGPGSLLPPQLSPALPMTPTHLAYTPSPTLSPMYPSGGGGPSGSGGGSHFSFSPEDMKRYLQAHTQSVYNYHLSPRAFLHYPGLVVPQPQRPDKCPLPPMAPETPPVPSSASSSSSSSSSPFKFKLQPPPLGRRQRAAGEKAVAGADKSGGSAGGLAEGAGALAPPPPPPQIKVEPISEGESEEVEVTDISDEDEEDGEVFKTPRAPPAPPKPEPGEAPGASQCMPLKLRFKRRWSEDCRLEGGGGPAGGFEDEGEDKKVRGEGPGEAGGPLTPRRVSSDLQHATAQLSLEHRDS
# Outline: as §1
# ETV3L = biological target: T2, ETV3L (Homo sapiens, UniProt Q6ZN32 1-361)
# T2 sequence: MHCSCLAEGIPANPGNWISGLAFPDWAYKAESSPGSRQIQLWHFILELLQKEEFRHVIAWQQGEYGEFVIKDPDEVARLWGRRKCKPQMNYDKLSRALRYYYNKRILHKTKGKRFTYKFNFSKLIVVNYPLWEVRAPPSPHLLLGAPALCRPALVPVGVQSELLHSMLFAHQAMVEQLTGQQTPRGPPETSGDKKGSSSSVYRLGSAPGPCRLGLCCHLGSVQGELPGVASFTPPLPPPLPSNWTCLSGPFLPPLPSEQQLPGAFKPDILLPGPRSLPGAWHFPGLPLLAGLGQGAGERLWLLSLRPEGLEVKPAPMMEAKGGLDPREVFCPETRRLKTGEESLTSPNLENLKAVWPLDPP
# Outline: as §1
# ETS2 = biological target: T3, ETS2 (Homo sapiens, UniProt P15036 1-469)
# T3 sequence: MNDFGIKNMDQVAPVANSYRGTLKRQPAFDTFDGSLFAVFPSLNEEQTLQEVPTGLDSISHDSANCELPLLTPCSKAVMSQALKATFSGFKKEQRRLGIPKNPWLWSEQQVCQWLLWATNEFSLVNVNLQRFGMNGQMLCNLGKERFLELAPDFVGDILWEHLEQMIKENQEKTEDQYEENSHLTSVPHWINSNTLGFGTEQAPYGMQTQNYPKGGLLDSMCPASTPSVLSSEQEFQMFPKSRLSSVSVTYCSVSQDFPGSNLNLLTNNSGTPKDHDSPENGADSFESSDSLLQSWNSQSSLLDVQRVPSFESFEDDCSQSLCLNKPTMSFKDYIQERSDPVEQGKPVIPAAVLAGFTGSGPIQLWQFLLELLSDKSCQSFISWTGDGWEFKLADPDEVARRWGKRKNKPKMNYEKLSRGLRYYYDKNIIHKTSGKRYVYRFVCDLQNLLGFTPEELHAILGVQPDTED
# Outline: as §1
# SPDEF = biological target: T4, SPDEF (Homo sapiens, UniProt O95238 1-335)
# T4 sequence: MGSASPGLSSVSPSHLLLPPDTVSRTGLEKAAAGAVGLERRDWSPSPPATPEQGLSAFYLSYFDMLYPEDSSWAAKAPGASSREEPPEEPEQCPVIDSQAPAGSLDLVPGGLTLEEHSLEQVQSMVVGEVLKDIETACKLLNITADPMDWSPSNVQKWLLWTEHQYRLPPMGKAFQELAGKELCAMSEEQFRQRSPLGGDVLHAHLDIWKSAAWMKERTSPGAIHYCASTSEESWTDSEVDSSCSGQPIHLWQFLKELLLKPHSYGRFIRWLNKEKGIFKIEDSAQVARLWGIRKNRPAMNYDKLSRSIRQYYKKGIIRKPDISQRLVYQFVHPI
# Outline: as §1
# ETV7 = biological target: T5, ETV7 (Homo sapiens, UniProt Q9Y603 1-341)
# T5 sequence: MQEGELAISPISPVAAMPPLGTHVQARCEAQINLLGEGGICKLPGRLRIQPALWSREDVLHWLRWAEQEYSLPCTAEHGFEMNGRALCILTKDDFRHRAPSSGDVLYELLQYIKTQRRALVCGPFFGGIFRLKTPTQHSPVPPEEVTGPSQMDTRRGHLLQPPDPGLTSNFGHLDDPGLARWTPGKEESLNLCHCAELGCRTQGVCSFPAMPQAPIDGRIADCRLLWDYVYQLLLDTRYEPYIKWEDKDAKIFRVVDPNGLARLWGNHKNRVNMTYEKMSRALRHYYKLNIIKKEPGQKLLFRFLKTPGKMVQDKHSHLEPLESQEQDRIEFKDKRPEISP
# Outline: as §1
# ELF5 = biological target: T6, ELF5 (Homo sapiens, UniProt Q9UKW6-2 1-255)
# T6 sequence: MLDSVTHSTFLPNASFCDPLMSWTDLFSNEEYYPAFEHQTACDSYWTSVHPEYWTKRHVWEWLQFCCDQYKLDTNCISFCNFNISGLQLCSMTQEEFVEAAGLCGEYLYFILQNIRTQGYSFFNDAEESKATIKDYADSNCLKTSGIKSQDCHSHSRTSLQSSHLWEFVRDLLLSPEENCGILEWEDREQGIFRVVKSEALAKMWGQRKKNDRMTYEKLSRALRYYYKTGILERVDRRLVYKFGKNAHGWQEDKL
# Outline: as §1
# ETV3 = biological target: T7, ETV3 (Homo sapiens, UniProt P41162-2 1-143)
# T7 sequence: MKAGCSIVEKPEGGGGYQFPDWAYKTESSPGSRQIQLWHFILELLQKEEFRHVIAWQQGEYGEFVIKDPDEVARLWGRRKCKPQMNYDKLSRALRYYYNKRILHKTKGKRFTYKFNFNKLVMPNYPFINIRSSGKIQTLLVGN
# Outline: as §1
# ETV6 = ETV6 (Homo sapiens, UniProt P41212 1-452)
# Outline: as §1
# Sequence of ETV6 (P41212 whole entry): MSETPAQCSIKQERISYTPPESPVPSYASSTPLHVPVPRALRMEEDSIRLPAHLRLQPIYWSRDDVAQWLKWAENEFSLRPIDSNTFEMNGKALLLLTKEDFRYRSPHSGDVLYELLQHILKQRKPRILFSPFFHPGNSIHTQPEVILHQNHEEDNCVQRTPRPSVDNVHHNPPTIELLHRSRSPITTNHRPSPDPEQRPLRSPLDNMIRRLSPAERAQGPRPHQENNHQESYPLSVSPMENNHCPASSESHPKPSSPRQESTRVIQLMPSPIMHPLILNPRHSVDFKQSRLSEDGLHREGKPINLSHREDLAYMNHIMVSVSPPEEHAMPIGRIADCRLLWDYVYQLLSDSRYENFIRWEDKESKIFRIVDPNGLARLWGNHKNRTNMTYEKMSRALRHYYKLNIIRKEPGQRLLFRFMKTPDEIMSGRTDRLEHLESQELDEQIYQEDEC
# Sequence of ETV1 (P50549 whole entry, the tested form may be a part): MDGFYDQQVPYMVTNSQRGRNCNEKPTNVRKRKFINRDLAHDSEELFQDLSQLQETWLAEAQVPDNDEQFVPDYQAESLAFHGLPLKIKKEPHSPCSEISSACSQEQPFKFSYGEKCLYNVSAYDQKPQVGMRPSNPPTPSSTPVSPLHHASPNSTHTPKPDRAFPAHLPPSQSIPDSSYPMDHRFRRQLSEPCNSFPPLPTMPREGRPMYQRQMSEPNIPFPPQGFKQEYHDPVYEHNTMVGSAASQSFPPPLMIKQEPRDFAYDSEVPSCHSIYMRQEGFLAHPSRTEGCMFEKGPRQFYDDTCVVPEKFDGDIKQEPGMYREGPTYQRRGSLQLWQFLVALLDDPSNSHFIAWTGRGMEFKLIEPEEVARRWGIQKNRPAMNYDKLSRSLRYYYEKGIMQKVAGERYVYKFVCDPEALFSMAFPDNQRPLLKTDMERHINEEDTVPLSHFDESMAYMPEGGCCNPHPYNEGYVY
sequence,measurement,setting,value
AAGAAC,binding signal,ETV1,"1.22 fold enrichment (6-mer frequency, TF over GST control)"
same,binding signal,ERF,"1.08 fold enrichment (6-mer frequency, TF over GST control)"
same,binding signal,ETV3L,"1.13 fold enrichment (6-mer frequency, TF over GST control)"
same,binding signal,ETS2,"1.18 fold enrichment (6-mer frequency, TF over GST control)"
same,binding signal,SPDEF,"1.23 fold enrichment (6-mer frequency, TF over GST control)"
same,binding signal,ETV7,"1.25 fold enrichment (6-mer frequency, TF over GST control)"
same,binding signal,ELF5,"1.21 fold enrichment (6-mer frequency, TF over GST control)"
same,binding signal,ETV3,"1.11 fold enrichment (6-mer frequency, TF over GST control)"
same,binding signal,ETV6,"1.27 fold enrichment (6-mer frequency, TF over GST control)"
